# PubChem BioAssay AID1159580 (chemical genetic matrix, 2015)
# Out of some 5,500 compounds screened, about 2,000 (36%) were called active. Another 18% or so got no clear call; they are omitted. This is one part of the list. A number with no mark means an inactive call. Rule as the data show it: active = normalized growth mostly below about 0.91 (no sharp cut-off); inconclusive = no clear call, values can overlap the other calls; inactive = mostly above about 0.92.
# Test: chemical genetic growth profiling, strain panel (AID 1159580);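 also: tested at 20 µM; growth read once vehicle control cultures reached saturation at 30 °C; 1 = growth at the plate median or of vehicle wells; lower values mean less growth of the strain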
# Conditions: S. cerevisiae deletion strains, growth OD
# [1] = locus YAL013W, strain DEP1, active compounds read low
# [2] = locus YBR229C, strain ROT2, active compounds read low
# [3] = locus YDL101C, strain DUN1, active compounds read low
# [4] = locus YDL134C, strain PPH21, active compounds read low
# [5] = locus YDR150W, strain NUM1, active compounds read low
# [6] = locus YEL061C, strain CIN8, active compounds read low
# [7] = locus YGR078C, strain PAC10, active compounds read low
# [8] = locus YGR229C, strain SMI1, active compounds read low
# [9] = locus YHR030C, strain SLT2, active compounds read low
# [10] = locus YHR087W, strain rtc3, active compounds read low
# [11] = locus YJL187C, strain SWE1, active compounds read low
# [12] = locus YJR043C, strain POL32, active compounds read low
# [13] = locus YJR075W, strain HOC1, active compounds read low
# [14] = locus YLR039C, strain RIC1, active compounds read low
# [15] = locus YLR058C, strain SHM2 (second series), active compounds read low
# [16] = locus YLR085C, strain ARP6, active compounds read low
# [17] = locus YLR262C, strain YPT6, active compounds read low
# [18] = locus YML094W, strain GIM5, active compounds read low
# [19] = locus YMR219W, strain ESC1, active compounds read low
# [20] = locus YMR263W, strain SAP30, active compounds read low
# [21] = locus YNL153C, strain GIM3, active compounds read low
# [22] = locus YNL298W, strain CLA4 (second series), active compounds read low
# [23] = locus YNL322C, strain KRE1, active compounds read low
# [24] = locus YNR030W, strain Alg12, active compounds read low
# [25] = locus YPL055C, strain LGE1, active compounds read low
# [26] = locus YPL241C, strain CIN2, active compounds read low
# [27] = locus YPR135W, strain CTF4, active compounds read low
# [28] = locus YAR019C, strain CDC15, active compounds read low
# [29] = locus YBL105C, strain PKC1, active compounds read low
# [30] = locus YBR135W, strain CKS1, active compounds read low
# [31] = locus YBR136W, strain MEC1, active compounds read low
# [32] = locus YBR160W, strain CDC28, active compounds read low
# [33] = locus YDL017W, strain CDC7, active compounds read low
# [34] = locus YDL028C, strain MPS1, active compounds read low
# [35] = locus YDL108W, strain KIN28, active compounds read low
# [36] = locus YDL132W, strain cdc53, active compounds read low
# [37] = locus YDL214C, strain PRR2, active compounds read low
# [38] = locus YDR052C, strain DBF4, active compounds read low
# [39] = locus YDR054C, strain cdc34, active compounds read low
# [40] = locus YDR226W, strain ADK1, active compounds read low
# [41] = locus YDR477W, strain SNF1, active compounds read low
# [42] = locus YER123W, strain YCK3, active compounds read low
# [43] = locus YER133W, strain GLC7, active compounds read low
# [44] = locus YFL009W, strain cdc4, active compounds read low
# [45] = locus YFL029C, strain CAK1, active compounds read low
# [46] = locus YFR003C, strain YPI1, active compounds read low
# [47] = locus YFR019W, strain FAB1, active compounds read low
# [48] = locus YFR028C, strain CDC14, active compounds read low
# [49] = locus YGR040W, strain KSS1, active compounds read low
# [50] = locus YGR052W, strain FMP48, active compounds read low
# [51] = locus YGR092W, strain DBF2, active compounds read low
# [52] = locus YHR079C, strain IRE1, active compounds read low
# [53] = locus YHR082C, strain KSP1, active compounds read low
# [54] = locus YHR205W, strain SCH9, active compounds read low
# [55] = locus YIL147C, strain SLN1, active compounds read low
# [56] = locus YJL095W, strain BCK1, active compounds read low
# [57] = locus YJL128C, strain PBS2, active compounds read low
# [58] = locus YJL157C, strain FAR1, active compounds read low
# [59] = locus YJR016C, strain ILV3, active compounds read low
# [60] = locus YJR066W, strain TOR1 (second series), active compounds read low
# [61] = locus YJR066W, strain TOR1, active compounds read low
# [62] = locus YKL048C, strain ELM1, active compounds read low
# [63] = locus YKL067W, strain YNK1, active compounds read low
# [64] = locus YKL101W, strain HSL1, active compounds read low
# [65] = locus YKL193C, strain SDS22, active compounds read low
# [66] = locus YKL203C, strain TOR2, active compounds read low
# [67] = locus YLR113W, strain HOG1, active compounds read low
# [68] = locus YLR133W, strain CKI1, active compounds read low
# [69] = locus YLR403W, strain SFP1, active compounds read low
# [70] = locus YML070W, strain DAK1, active compounds read low
# [71] = locus YMR001C, strain CDC5, active compounds read low
# [72] = locus YMR205C, strain PFK2 (second series), active compounds read low
# [73] = locus YMR277W, strain FCP1, active compounds read low
# [74] = locus YNL006W, strain LST8, active compounds read low
# [75] = locus YNL020C, strain ARK1, active compounds read low
# [76] = locus YNL161W, strain CBK1, active compounds read low
# [77] = locus YNL183C, strain NPR1, active compounds read low
# [78] = locus YNL207W, strain RIO2, active compounds read low
# [79] = locus YNL307C, strain MCK1 (second series), active compounds read low
# [80] = locus YOL078W, strain AVO1, active compounds read low
# [81] = locus YOL136C, strain PFK27, active compounds read low
# [82] = locus YOR061W, strain CKA2, active compounds read low
# [83] = locus YOR119C, strain RIO1, active compounds read low
# [84] = locus YOR231W, strain MKK1, active compounds read low
# [85] = locus YOR329C, strain SCD5, active compounds read low
# [86] = locus YPL031C, strain PHO85, active compounds read low
# [87] = locus YPL153C, strain RAD53, active compounds read low
# [88] = locus YPL204W, strain HRR25, active compounds read low
# [89] = locus YPL209C, strain IPL1, active compounds read low
# [90] = locus YPL256C, strain CLN2, active compounds read low
# [91] = locus YPR025C, strain CCL1, active compounds read low
# [92] = locus YPR106W, strain ISR1, active compounds read low
# [93] = locus YPR111W, strain DBF20, active compounds read low
# [94] = strain NNK1, active compounds read low
# [95] = strain TSCII, active compounds read low
compound,measurement,setting,value
CC(=O)CC(C)=Nc1ccc(C(F)(F)F)cc1,normalized growth,[1],0.989
same,normalized growth,[2],0.991
same,normalized growth,[3],0.994
same,normalized growth,[4],1.03
same,normalized growth,[5],0.908
same,normalized growth,[6],1.01
same,normalized growth,[7],0.981
same,normalized growth,[8],1.02
same,normalized growth,[9],1.08
same,normalized growth,[10],0.971
same,normalized growth,[11],0.995
same,normalized growth,[12],1.01
same,normalized growth,[13],1.05
same,normalized growth,[14],1.05
same,normalized growth,[15],1
same,normalized growth,[16],1.03
same,normalized growth,[17],1.04
same,normalized growth,[18],0.993
same,normalized growth,[19],1
same,normalized growth,[20],1.05
same,normalized growth,[21],0.985
same,normalized growth,[22],1.05
same,normalized growth,[23],1
same,normalized growth,[24],1.02
same,normalized growth,[25],0.939
same,normalized growth,[26],1.08
same,normalized growth,[27],0.969
N#CC(C#N)=NNc1cc(C(F)(F)F)ccc1OCC(F)(F)F,normalized growth,[28],0.913
same,normalized growth,[29],0.927
same,normalized growth,[30],0.917
same,normalized growth,[31],0.894
same,normalized growth,[32],0.906
same,normalized growth,[33],0.953
same,normalized growth,[34],0.917
same,normalized growth,[3],0.911
same,normalized growth,[35],0.911
same,normalized growth,[36],0.891 (active)
same,normalized growth,[37],0.611 (active)
same,normalized growth,[38],0.913
same,normalized growth,[39],0.893
same,normalized growth,[40],0.891 (active)
same,normalized growth,[41],0.572 (active)
same,normalized growth,[42],0.398 (active)
same,normalized growth,[43],0.459 (active)
same,normalized growth,[44],0.919
same,normalized growth,[45],0.921
same,normalized growth,[46],0.975
same,normalized growth,[47],0.691 (active)
same,normalized growth,[48],0.912
same,normalized growth,[49],0.611 (active)
same,normalized growth,[50],0.428 (active)
same,normalized growth,[51],0.818
same,normalized growth,[9],0.445 (active)
same,normalized growth,[52],0.831
same,normalized growth,[53],0.543 (active)
same,normalized growth,[54],0.814
same,normalized growth,[55],0.966
same,normalized growth,[56],0.533
same,normalized growth,[57],0.888
same,normalized growth,[58],0.814
same,normalized growth,[59],0.947
same,normalized growth,[60],0.437 (active)
same,normalized growth,[61],0.458 (active)
same,normalized growth,[62],0.88
same,normalized growth,[63],0.739
same,normalized growth,[64],0.787
same,normalized growth,[65],0.9
same,normalized growth,[66],0.71 (active)
same,normalized growth,[67],0.32 (active)
same,normalized growth,[68],0.868
same,normalized growth,[69],0.811
same,normalized growth,[70],0.623 (active)
same,normalized growth,[71],0.9
same,normalized growth,[72],0.889
same,normalized growth,[73],0.871 (active)
same,normalized growth,[74],0.976
same,normalized growth,[75],0.917
same,normalized growth,[76],0.899
same,normalized growth,[77],0.329 (active)
same,normalized growth,[78],0.923
same,normalized growth,[79],0.734
same,normalized growth,[80],0.904
same,normalized growth,[81],0.693
same,normalized growth,[82],0.86
same,normalized growth,[83],0.45 (active)
same,normalized growth,[84],0.782
same,normalized growth,[85],0.978
same,normalized growth,[86],0.703
same,normalized growth,[87],0.679
same,normalized growth,[88],0.688
same,normalized growth,[89],0.928
same,normalized growth,[90],0.33 (active)
same,normalized growth,[91],0.923
same,normalized growth,[92],0.932
same,normalized growth,[93],0.895
same,normalized growth,[94],0.957
same,normalized growth,[95],0.858 (active)
N#CC(C#N)=CNc1cc(C(F)(F)F)ccc1N1CCCCC1,normalized growth,[1],0.995
same,normalized growth,[2],1
same,normalized growth,[3],0.991
same,normalized growth,[4],0.997
same,normalized growth,[5],0.973
same,normalized growth,[6],1
same,normalized growth,[7],0.987
same,normalized growth,[8],1
same,normalized growth,[9],0.936
same,normalized growth,[10],1.01
same,normalized growth,[11],1
same,normalized growth,[12],1
same,normalized growth,[13],0.966
same,normalized growth,"locus YKL190W, strain CNB1, active compounds read low",1
same,normalized growth,[14],0.997
same,normalized growth,[15],1
same,normalized growth,[16],0.96
same,normalized growth,[17],1.04
same,normalized growth,[18],0.989
same,normalized growth,[19],1
same,normalized growth,[20],0.986
same,normalized growth,"locus YMR307W, strain GAS1, active compounds read low",0.909
same,normalized growth,[21],1.01
same,normalized growth,[22],1
same,normalized growth,[23],0.992
same,normalized growth,[24],1.01
same,normalized growth,"locus YOL006C, strain TOP1, active compounds read low",1.01
same,normalized growth,[25],0.989
same,normalized growth,[26],0.996
same,normalized growth,[27],0.915
CCOC(=O)C1C(c2ccc(Br)cc2)C(C(=O)OCC)C(O)(C(F)(F)F)NC1(O)C(F)(F)F (stereo not drawn),normalized growth,[28],0.999
same,normalized growth,[29],0.991
same,normalized growth,[30],1
same,normalized growth,[31],0.988
same,normalized growth,[32],0.999
same,normalized growth,[33],0.996
same,normalized growth,[34],0.999
same,normalized growth,[3],0.99
same,normalized growth,[35],1
same,normalized growth,[36],0.996
same,normalized growth,[37],0.961
same,normalized growth,[38],0.994
same,normalized growth,[39],0.992
same,normalized growth,[40],0.998
same,normalized growth,[41],0.994
same,normalized growth,[42],0.917
same,normalized growth,[43],0.969
same,normalized growth,[44],0.998
same,normalized growth,[45],0.994
same,normalized growth,[46],0.995
same,normalized growth,[47],0.878
same,normalized growth,[48],0.995
same,normalized growth,[49],0.99
same,normalized growth,[50],1
same,normalized growth,[51],0.993
same,normalized growth,[9],0.941
same,normalized growth,[52],0.981
same,normalized growth,[53],0.961
same,normalized growth,[54],0.91
same,normalized growth,[55],0.999
same,normalized growth,[56],0.97
same,normalized growth,[57],0.967
same,normalized growth,[58],0.975
same,normalized growth,[59],0.997
same,normalized growth,[60],0.943
same,normalized growth,[61],0.911
same,normalized growth,[62],0.986
same,normalized growth,[63],0.974
same,normalized growth,[64],1
same,normalized growth,[65],0.998
same,normalized growth,[66],1.03
same,normalized growth,[67],0.91
same,normalized growth,[68],0.97
same,normalized growth,[69],0.966
same,normalized growth,[70],0.956
same,normalized growth,[71],0.987
same,normalized growth,[72],0.988
same,normalized growth,[73],0.996
same,normalized growth,[74],0.999
same,normalized growth,[75],0.99
same,normalized growth,[76],0.999
same,normalized growth,[77],0.942
same,normalized growth,[78],0.996
same,normalized growth,"locus YNL222W, strain SSU72, active compounds read low",0.999
same,normalized growth,[79],0.969
same,normalized growth,[80],1
same,normalized growth,[81],0.947
same,normalized growth,[82],0.995
same,normalized growth,[83],1.01
same,normalized growth,[84],0.984
same,normalized growth,[85],0.995
same,normalized growth,[86],0.999
same,normalized growth,[87],0.989
same,normalized growth,[88],0.985
same,normalized growth,[89],0.996
same,normalized growth,[90],0.9
same,normalized growth,[91],0.997
same,normalized growth,[92],0.99
same,normalized growth,[93],0.99
same,normalized growth,[94],0.992
same,normalized growth,[95],0.998
